Laboratory results published in PMC5540273 (PLoS ONE, 2017).
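Further: KINOMEscan kinase panel screen.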

Each molecule was assayed on ERBB4. Conditions: concentration: 1 μM, replicates: in singlicate; n = 1.
In the case of `CN(C1=C(c2ccccc2)C(=O)NC1=O)c1ccccc1` [SB-334860], the “%Inh” value is reported as 33%. `Cl.Nc1ncnc2occ(-c3ccc(NC(=O)Nc4cc(C(F)(F)F)ccc4F)cc3)c12` [SB-707548] was tested, and the “%Inh” value was 23%. With `NS(=O)(=O)c1cccc(-c2ccc3nccc(-c4cccc(S(N)(=O)=O)c4)c3c2)c1` [GW867253] the “%Inh” value was 7%. `NS(=O)(=O)c1cccc(-c2ccc3ncc(N4CCOCC4)nc3c2)c1` [GSK1535721] was tested, and the “%Inh” value was 1%. With `COc1ccc(CNC(=O)NC2CCN(c3ccnc(Nc4ccc(OC)cc4)n3)C2)cc1` (stereo not shown) [GSK1379727] the “%Inh” value was 2%. In the case of `Cc1nnc(-c2ccc(C)c(-c3ccc(C(=O)Nc4ccc(NS(C)(=O)=O)cc4)cc3)c2)o1` [GW702865], the “%Inh” value is reported as 8%. For `Cc1nnc(-c2ccc3occ(-c4ccc(C(C)O)cc4)c3c2)o1` (stereo not shown), the “%Inh” value was 0%. With `[2H]C([2H])(c1cccc(C(F)(F)F)c1C)n1ccn2c(=O)nc(N3CCOCC3)cc12` [GSK2336394] the “%Inh” value was 24%. With `NCC(NC(=O)c1cc(-c2cn[nH]c2)c(-c2ccnc3[nH]ccc23)s1)c1ccccc1.O=C(O)C(F)(F)F.O=C(O)C(F)(F)F` (stereo not shown) [GSK1325775] the “%Inh” value was 10%. `O=C(NCCNc1ccnc(Nc2ccc(F)cc2)n1)Nc1ccccc1F` [GSK1379880] was tested, and the “%Inh” value was 38%. `COc1ccc(S(=O)(=O)NC2CCN(c3cc(C)nc(Nc4cccc(C#N)c4)n3)CC2)cc1.O=C(O)C(F)(F)F` [GSK1653539] was tested, and the “%Inh” value was 0%. `O=C1NC(=O)C(N2CCc3ccccc32)=C1c1cccc(Cl)c1` [SB-408010] was tested, and the “%Inh” value was 0%. In the case of `O=c1cc(N2CCOCC2)nc2n(Cc3cccc(Cl)c3Cl)c(C3CC3)nn12` [GSK2358994], the “%Inh” value is reported as 0%. In the case of `O=c1cc(N2CCOCC2)nc2n(Cc3cccc(F)c3)ccn12` [GSK2297430], the “%Inh” value is reported as 0%. With `CSc1ccc(-c2cc3ncnc(SCC(=O)O)c3s2)cc1` the “%Inh” value was 0%. `O=C(c1ccc(-c2cc(-c3c[nH]nc3-c3ccccn3)ccn2)cc1)N1CCOCC1` [GW812171] was tested, and the “%Inh” value was 0%. `COc1ccc(Nc2nccc(N3CCC(NC(=O)Nc4cc(C)ccc4C)C3)n2)cc1` (stereo not shown) [GSK1379741] was tested, and the “%Inh” value was 52%. With `Fc1ccc(-c2nn3c(OCC(F)(F)F)cccc3c2-c2ccncc2)cc1` [GW514784] the “%Inh” value was 37%. For `N#Cc1ccc(-c2cc(-c3c[nH]nc3-c3ccccn3)ccn2)cc1` [GW693028], the “%Inh” value was 27%. With `COc1cc2ncn(-c3cc(OCc4sccc4Cl)c(C(N)=O)s3)c2cc1OC` [GSK448459] the “%Inh” value was 31%. With `NS(=O)(=O)CCc1cccc(Nc2nccc(-c3c(-c4cccc(NC(=O)c5c(F)cccc5F)c4)nn4ccccc34)n2)c1` [GSK336735] the “%Inh” value was 100%. For `O=C(Nc1n[nH]c2cc(-c3cccc(F)c3)ccc12)C1CC1` [SB-735464], the “%Inh” value was 7%.
